We go through 20 compounds from PubChem BioAssay (Tox21).

“And” between values parts separate entries of the source, which are not always exact repeats. Equal entries are not always repeated. Results filed as inconclusive are left out. Where a structure was tested more than once in an assay, its records may differ in their call. The source made the active and inactive calls. Unless noted, the call rests on the fitted dose curve; in most records, active means well fitted curve in the direction sought with a large enough effect in the repeat runs; inconclusive means weak or mixed curves; inactive means no such curve, though single readings can be large; an effect the other way counts as inactive or inconclusive.

A short description of test [1]: qHTS assay for small molecule agonists of the p53 signaling pathway (AID 651631; calls by dose curve; further: nearly all actives have a fitted effect of over 15% in size; further: potency means the concentration at half of the fitted maximal effect). In outline: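 Fluorescence intensity from cleaved LiveBLAzer B/G substrate (2 h, room temperature) served as the signal. Beforehand, HCT-116 reporter cells bearing p53 response elements were treated 16 h at 37 °C with DMSO-dissolved compounds.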
Test [2] in a line: qHTS assay for small molecules that induce genotoxicity in human embryonic kidney cells expressing luciferase-tagged ATAD5 (AID 651632). Further: nearly all actives have a fitted effect of over 15% in size. Further: potency means the concentration at half of the fitted maximal effect. In outline:
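Quantitative HTS in HEK293T expressing luciferase-tagged ATAD5, whose levels rise upon DNA damage. Exposure ran 16 hr at 37C and 5% CO2, with luminescence read 30 min after Amplite addition at room temperature.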
(In general: Quantitative high-throughput screening tests each substance at several concentrations.)

Test [3] can be described thus: qHTS assay for small molecule agonists of the p53 signaling pathway - cell viability (AID 651633; calls by dose curve; further: nearly all actives have a fitted effect of over 30% in size; further: potency means the concentration at half of the fitted maximal effect). In outline:
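p53RE-bla cells were treated with compound for 16 hours at 37 C. Cytotoxicity was then measured as CellTiter-Glo luminescence after 30 min at room temperature.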

The nature of test [4]: qHTS assay for small molecules that induce genotoxicity in human embryonic kidney cells expressing luciferase-tagged ATAD5 - cell viability (AID 651634; calls by dose curve; further: nearly all actives have a fitted effect of over 25% in size; further: potency means the concentration at half of the fitted maximal effect). In outline: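 After 15.5 hr incubation with compound at 37C, 5% CO2, HEK293T ATAD5-luciferase cells received CellTiter-Fluor reagent; fluorescence intensity was quantified following 30 min at 37C.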
Test [5] in a line: qHTS assay for small molecule disruptors of the mitochondrial membrane potential - cell viability (AID 720634; calls by dose curve; further: nearly all actives have a fitted effect of over 20% in size; further: potency means the concentration at half of the fitted maximal effect). Summed up:
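ATP-based luminescent viability readout (CellTiter-Glo, 30 min, room temperature) in HepG2 cells multiplexed with the m-MPI membrane potential dye; compound exposure lasted 1 hr at 37 C.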

Test [6] can be described thus: qHTS assay for small molecule disruptors of the mitochondrial membrane potential (AID 720635). Further: potency means the concentration at half of the fitted maximal effect. Summed up:
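HepG2 cells exposed to compound 1 hr at 37C, then Mito-MPS dye 30 min. Ratio read of aggregate (540/590 nm) versus monomer (490/535 nm) fluorescence.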

Test [7] can be described thus: qHTS assay to test for compound auto fluorescence at 590 nm (red) in HepG2 cells (AID 720674). Summed up:
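Fluorescence at 590 nm emission following 540 nm excitation was recorded from HepG2 wells one hour after compound transfer, with DMSO-only wells as vehicle and Rose Bengal sodium equivalency as the scale.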

Test [8] in a line: qHTS assay to test for compound auto fluorescence at 535 nm (green) in HepG2 cells (AID 720675).
Test [9] is described as follows: qHTS assay to test for compound auto fluorescence at 460 nm (blue) in HEK293 cells (AID 720678). Summed up: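 HEK293 cells (2,000/well, medium with 10% dialyzed FBS) attached 4-5 hr, then exposed to compound overnight at 37C, 5% CO2. Blue fluorescence read at 405/460 nm, with triamterene as reference fluorophore.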
Test [10] can be described thus: qHTS assay to test for compound auto fluorescence at 590 nm (red) in HEK293 cells (AID 720679). In outline:
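HEK293 cells (2,000/well, 10% dialyzed FBS) attached 4-5 hr, then dosed with compound or DMSO and incubated overnight at 37C, 5% CO2. Red fluorescence read at 540/590 nm, Rose Bengal sodium as reference fluorophore.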

For the compound `CC(=O)O[C@H]1CC[C@@]2(C)C(=CC[C@@H]3[C@@H]2CC[C@]2(C)C(=O)CC[C@@H]32)C1`, the Potency result in test [1], in [2], in test [3], in [4], in [5] and in test [9] was “inactive” in each case. In addition, in test [6], the Potency entry was “inactive and 54.5 µM (active)”. Also, the compound was classed as inactive in [7], in test [8] and in [10].
As to `CN(C)[C@@H]1C(=O)C(C(N)=O)=C(O)[C@@]2(O)C(=O)C3=C(O)c4c(O)ccc(Cl)c4[C@@](C)(O)[C@H]3C[C@@H]12`, the Potency result in [1], in [2], in test [3], in test [4], in [5] and in test [6] was “inactive” in each case. In addition, the Potency entry in [9] was “inactive”. The call in [7], in [8] and in test [10] was inactive.
`CC(C)(C)OO`: the Potency result in test [1], in test [2], in [3], in [4], in test [5] and in [6] was “inactive” in each case. Also, in [9], the Potency result was “inactive”. In addition, the compound was classed as inactive in test [7], in test [8] and in test [10].
Turning to `CC(C)CC(C)N` (stereo unspecified), the Potency result in [1], in test [2], in test [3], in test [4], in test [5] and in test [6] was “inactive” in each case. Besides, in [9], the Potency result is “inactive”. Besides, the compound was classed as inactive in [7], in test [8] and in test [10].
On to `FC(F)(F)c1cccc(C2=CCN(CCc3ccc4ccccc4c3)CC2)c1`, for which the Potency result in test [1], in test [2], in [3], in test [4], in [5] and in test [9] was “inactive” in each case. Moreover, the call in test [7], in test [8] and in test [10] was inactive.
On to `CNC(C)Cc1ccc2c(c1)OCO2` (stereo unspecified), for which the Potency entry in test [1], in [2], in test [3], in [4], in test [5] and in [6] was “inactive” in each case. Also, the Potency entry in test [9] was “inactive”. For the same compound, the outcome in test [7], in [8] and in [10] was inactive.
As to `CN(C)CCc1c[nH]c2cccc(O)c12`, the Potency entry in test [1], in test [2], in [3], in [4], in test [5] and in test [6] was “inactive” each time. The Potency result in test [9] is “inactive”. In addition, the compound was classed as inactive in test [7], in [8] and in [10].
Regarding `CC(=O)/C=C/c1ccc2c(c1)OCO2`, the Potency in test [1] is 30.8 µM (active). Further, the Potency result in [2], in test [3], in test [4], in test [5], in test [6] and in test [9] was “inactive” throughout. In addition, the compound was called inactive in [7], in [8] and in [10].
For `COc1ccc(/C(=C/C(=O)N2CCOCC2)c2ccc(Cl)cc2)cc1OC`, the Potency result in test [1], in test [2], in [3], in [4], in test [5] and in test [9] was “inactive” in each case. Besides, the compound was called inactive in [7], in [8] and in test [10].
For the compound `CCCCCCCCCBr`, the Potency result in [1], in test [2], in test [3], in [4], in test [5] and in test [9] was “inactive” in each case. In addition, the compound was classed as inactive in test [7], in test [8] and in test [10].
In the case of `CCCN(CCC)CCc1c[nH]c2ccccc12`, the Potency result in test [1], in [2], in test [3], in test [4], in [5] and in [9] was “inactive” in each case. Also, the compound was classed as inactive in test [7], in test [8] and in [10].
For the compound `CCCN(CC)CC1COC2(CCC(C(C)(C)C)CC2)O1` (stereo unspecified), the Potency result in test [1], in test [2], in test [3], in test [4], in [5] and in [9] was “inactive” in each case. Besides, the call in test [7], in test [8] and in [10] was inactive.
`Cc1cc(C(C)(C)c2cc(C)c(O)c(C)c2)cc(C)c1O`: the Potency in test [1] is 29.6 µM (active); in test [3], 59.1 µM (active); in test [5], 29.6 µM (active); in [6], 18.7 µM (active). Further, the Potency result in test [2], in test [4] and in test [9] was “inactive” throughout. Further, the compound was called inactive in [7], in [8] and in test [10].
On to `Cn1cc(C2=C(c3cn(C4CCN(Cc5ccccn5)CC4)c4ccccc34)C(=O)NC2=O)c2ccccc21`, for which the Potency in test [1] is 7.5 µM (active). Moreover, the Potency entry in test [2], in test [3], in test [4], in [5], in test [6] and in test [9] was “inactive” throughout. The compound was called inactive in test [7], in [8] and in test [10].
For the compound `Cc1cc(C)cc(OP(=O)(Oc2cc(C)cc(C)c2)Oc2cc(C)cc(C)c2)c1`, the Potency entry in test [1], in test [2], in test [3], in [4] and in test [9] was “inactive” each time. Besides, in [6], the Potency was 49.3 µM (active). The result in test [7], in [8] and in [10] was inactive.
Take `C1CCC2CCCCC2C1` (stereo unspecified): the Potency entry in test [1], in test [2], in test [3], in [4], in test [5] and in test [9] was “inactive” in each case. Besides, the outcome in test [7], in test [8] and in [10] was inactive.
Regarding `C[C@]12CC[C@@H]3c4ccc(OC(=O)N(CCCl)CCCl)cc4CC[C@H]3[C@@H]1CC[C@@H]2O`, the Potency in test [1] is 21.1 µM (active). Besides, the Potency result in test [2], in test [3], in test [4], in [5], in test [6] and in [9] was “inactive” each time. The call in test [7], in test [8] and in test [10] was inactive.
For `ClC(Cl)=C(Cl)Cl`, the Potency entry in test [1], in test [2], in [3], in test [4], in [5] and in test [9] was “inactive” each time. Besides, the outcome in test [7], in [8] and in test [10] was inactive.
Consider `CC(=O)OC1(c2ccccc2)CCN(CCc2ccccc2)CC1`, for which the Potency result in test [1], in [2], in [3], in test [4], in [5] and in test [9] was “inactive” each time. Further, the compound was called inactive in [7], in test [8] and in test [10].
With `[CH3][Hg][Cl]`, the Potency in [1] was 30.5 µM (active); in test [2], 4.84 µM (active); in test [3], 24.3 µM (active); in test [4] it was 27.2 µM (active); in test [5], 27.2 µM (active); in test [6] it was 19.3 µM (active). The compound was called inactive in test [7], in [8] and in [10]. The Potency entry in test [9] was “inactive”.
